The record followed here is PubChem BioAssay (EPA / NIEHS).

Active and inactive are the calls of the source. How the source made its calls: active means hit-call score of the fitted dose curve at least 0.9, where 1 is the maximum; inactive means score below 0.9.

The experiment is described as follows: ATG_M_61_CIS: Attagene CIS-FACTORIAL HepG2 Assay for M61 Transcription Factor (Internal Marker) (AID 2282937). Conditions: HepG2 Attagene CIS-FACTORIAL M61 internal marker reporter; actives raise or lower the signal. The method, boiled down: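 Human liver HepG2, transient MRTU transfection (cis promoter elements), 24 h compound. Total RNA → oligo(dT) RT → PCR → FAM label → HpaI → CE. Internal background marker; bidirectional fitting, DMSO = baseline.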
`OC[C@@H](O)[C@H]1O[C@@H]2O[C@H](C(Cl)(Cl)Cl)O[C@@H]2[C@H]1O`: the call was inactive. The same measure for `O=C(Cc1ccccc1)OCCc1ccccc1`: “inactive”. Take `CCC[N+](CCC)(CCC)CCC`: the result was inactive.

Take `N#Cc1ccccc1Cl`: the molecule was classed as inactive. On to `Cc1cc(C(C)(C)c2ccc(O)c(C)c2)ccc1O`, for which the outcome was inactive. On to `C#CCO`, for which the outcome was inactive. Take `O=NN1CCOCC1`: the molecule was classed as inactive.

With `CCCSP(=S)(OCC)Oc1ccc(Cl)cc1Cl` (centres undefined), the molecule was classed as inactive. Consider `COCCl`, for which the call was inactive. Turning to `CNC(=O)O/N=C/C(C)(C)S(C)(=O)=O`, the call was inactive. On to `c1cc[c]([Sb]([c]2ccccc2)[c]2ccccc2)cc1`, for which the outcome was inactive.

As to `CN(N=O)C(N)=O`, the outcome was inactive. For `CCC[CH2][Sn]([CH2]CCC)([CH2]CCC)[CH2]CCC`, the result was inactive. As to `CC(c1ccccc1)(c1ccc(O)cc1)c1ccc(O)cc1`, the outcome was inactive. Consider `C[CH2][Hg][S]c1ccccc1C(=O)O`, for which the outcome was inactive. `O=C(Nc1ccc(Br)cc1)c1cc(Br)cc(Br)c1O`: the call was inactive. Consider `COC(F)(C(F)(F)C(F)(F)F)C(F)(C(F)(F)F)C(F)(F)F` (centres undefined), for which the outcome was inactive. To `Clc1cccc(Cl)c1` belongs “inactive”; to `CC1CC(=O)O1` (centres undefined), “inactive”. As for `CCCCCCCCCCCCBr`, the outcome was inactive. As for `Cc1ccc2nc3sc(=O)sc3nc2c1`, the outcome was inactive. Consider `ClCCCCl`, for which the molecule was classed as inactive. `Brc1c(Br)c(Br)c(Oc2c(Br)c(Br)c(Br)c(Br)c2Br)c(Br)c1Br`: the result was inactive. On to `Clc1cccc(Cl)c1Cl`, for which the result was inactive. In the case of `CC(C)(c1ccc(O)c(-c2ccccc2)c1)c1ccc(O)c(-c2ccccc2)c1`, the call was inactive. In the case of `Clc1cnc(Oc2ccc(Oc3ncc(Cl)cc3Cl)cc2)c(Cl)c1`, the outcome was inactive.

With `CCOP(=S)(OCC)OP(=S)(OCC)OCC`, the outcome was inactive. Turning to `CCCCCCCCBr`, the molecule was called inactive. On to `CC1(C)COP(Oc2ccccc2)OC1`, for which the outcome was inactive. Turning to `Cc1ccc(CCl)cc1`, the molecule was classed as inactive. Take `Cc1c([N+](=O)[O-])c(C)c([N+](=O)[O-])c(C(C)(C)C)c1[N+](=O)[O-]`: the call was inactive.

On to `CC(C)N(C(=O)CCl)c1ccccc1`, for which the molecule was called inactive. As for `Brc1ccc(Oc2c(Br)cc(Br)cc2Br)c(Br)c1`, the outcome was inactive. As for `O=NN1CCCCCCC1`, the molecule was classed as inactive. As for `CC[N+](CC)(CC)CC`, the molecule was classed as inactive. For the molecule `O=NN1CCCCCC1`, the outcome was inactive. As for `COC(=O)Nc1cccc(OC(=O)Nc2cccc(C)c2)c1`, the molecule was called inactive. For `COP(=S)(OC)Oc1cc(Cl)c(I)cc1Cl`, the call was inactive.

`Cc1cc(Cl)ccc1OCCCC(=O)O`: the molecule was called inactive.
